Inconclusive results are not listed. Activity calls are given as the source filed them. Unless noted, the call rests on the fitted dose curve; in most records, active means well fitted curve in the direction sought with a large enough effect in the repeat runs; inconclusive means weak or mixed curves; inactive means no such curve, though single readings can be large; an effect the other way counts as inactive or inconclusive.
Legend:
[1] = qHTS assay to identify small molecule antagonists of the thyroid receptor (TR) signaling pathway - cell viability counter screen (AID 743064); further: nearly all actives have a fitted effect of over 50% in size; further: potency means the concentration at half of the fitted maximal effect
How it was run: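 GH3.TRE-Luc rat pituitary cells carrying a TRE-luciferase reporter were treated with compound plus 1 nM T3 (final) for 23.5 h at 37 °C. Viability was then read in the same wells by CellTiter-Fluor fluorescence after a further 30 min.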

[2] = qHTS assay to identify small molecule antagonists of the thyroid receptor (TR) signaling pathway (AID 743065); further: potency means the concentration at half of the fitted maximal effect; nearly all actives have a fitted effect of over 55% in size
How it was run: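 Antagonism measured as loss of luciferase signal in GH3 cells stably carrying a TRE-luciferase reporter, co-treated with compound and T3 (1 nM final) for 23.5 h at 37 C. Viability was read in the same well by CellTiter-Fluor.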

[3] = qHTS assay to identify small molecule antagonists of the estrogen receptor alpha (ER-alpha) signaling pathway using the BG1 cell line - cell viability counter screen (AID 743081);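 further: compound given together with 17beta-estradiol as the ER stimulus; nearly all actives have a fitted effect of over 45% in size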; further: potency means the concentration at half of the fitted maximal effect
Aromatase (Homo sapiens) = Aromatase (Homo sapiens) (UniProt P11511); assay: qHTS assay to identify aromatase inhibitors (AID 743083); further: nearly all actives have a fitted effect of over 55% in size; further: potency means the concentration at half of the fitted maximal effect
Aromatase (Homo sapiens), sequence (P11511 whole entry, looked up): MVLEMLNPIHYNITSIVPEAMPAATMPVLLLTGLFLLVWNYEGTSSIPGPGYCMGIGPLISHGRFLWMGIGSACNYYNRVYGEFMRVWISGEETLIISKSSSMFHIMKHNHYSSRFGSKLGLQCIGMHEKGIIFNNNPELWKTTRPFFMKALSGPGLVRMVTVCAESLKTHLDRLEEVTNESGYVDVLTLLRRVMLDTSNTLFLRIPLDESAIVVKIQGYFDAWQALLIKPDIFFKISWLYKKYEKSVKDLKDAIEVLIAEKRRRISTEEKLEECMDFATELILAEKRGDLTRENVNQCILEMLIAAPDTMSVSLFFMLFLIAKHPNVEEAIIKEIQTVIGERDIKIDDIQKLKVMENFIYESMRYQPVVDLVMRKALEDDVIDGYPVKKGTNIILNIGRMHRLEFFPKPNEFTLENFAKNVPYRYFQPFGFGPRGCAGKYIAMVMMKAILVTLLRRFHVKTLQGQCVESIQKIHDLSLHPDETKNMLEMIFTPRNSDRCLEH

[4] = qHTS assay to identify aromatase inhibitors - cell viability counter screen (AID 743084);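 further: cells stimulated with testosterone during compound exposure; nearly all actives have a fitted effect of over 55% in size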; further: potency means the concentration at half of the fitted maximal effect
[5] = molecular target: Nuclear receptor subfamily 1 group I member 2 (Rattus norvegicus) (UniProt Q9R1A7); assay: Rat pregnane X receptor (rPXR) activation by small molecules, qHTS assay (AID 1346983); conditions: rPXR luciferase reporter cells, One-Glo luminescence, 24 h; max activation: hits give high values; further: on the % scale 0 is the no-effect control and ±100 the full control effect; nearly all actives have a fitted effect of over 20% in size
Nuclear receptor subfamily 1 group I member 2 (Rattus norvegicus), sequence (Q9R1A7 whole entry, looked up): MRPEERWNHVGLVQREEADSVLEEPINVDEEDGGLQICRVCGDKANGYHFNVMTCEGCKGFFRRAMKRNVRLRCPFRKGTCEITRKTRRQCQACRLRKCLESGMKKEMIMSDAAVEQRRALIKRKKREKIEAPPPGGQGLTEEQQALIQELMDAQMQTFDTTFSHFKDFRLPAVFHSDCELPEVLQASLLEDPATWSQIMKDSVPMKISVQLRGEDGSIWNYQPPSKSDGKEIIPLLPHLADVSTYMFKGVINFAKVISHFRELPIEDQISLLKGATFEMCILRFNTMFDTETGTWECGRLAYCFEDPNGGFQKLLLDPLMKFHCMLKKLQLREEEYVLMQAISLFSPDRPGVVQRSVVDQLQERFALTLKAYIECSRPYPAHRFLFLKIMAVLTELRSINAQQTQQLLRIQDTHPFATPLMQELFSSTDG
How it was run: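 Luminescent readout (One-Glo luciferase, 30 min room temperature) followed 24 hr compound treatment at 37 C of rPXR cells plated 2,000 per well and preincubated 5hr; qHTS format with compounds delivered in DMSO.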

[6] = molecular target: Nuclear receptor subfamily 1 group I member 2 (Homo sapiens) (UniProt O75469); assay: Human pregnane X receptor (PXR) activation by small molecules, qHTS assay (AID 1346985); further: nearly all actives have a fitted effect of over 40% in size; further: potency means the concentration at half of the fitted maximal effect
How it was run: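 DPX-2 cells (HepG2 co-transfected with a PXR response element and a CYP3A4-promoter luciferase construct) were seeded at 2,000 per well, rested 5 hr at 37C, then exposed to DMSO-dissolved compounds for 24 hr. Activation was read as luciferase luminescence.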

[7] = qHTS assay to identify small molecule antagonists of the estrogen receptor alpha (ER-alpha) signaling pathway - cell viability counter screen (AID 743074; calls by dose curve;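 further: HEK293 cells carrying ER-alpha-UAS-bla reporter stimulated with 17beta-estradiol; on the % scale 0 is the no-effect control and ±100 the full control effect; nearly all actives have a fitted effect of over 45% in size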)
[8] = molecular target: Estrogen receptor (Homo sapiens) (UniProt P03372); assay: qHTS assay to identify small molecule agonists of the estrogen receptor alpha (ER-alpha) signaling pathway using the BG1 cell line (AID 743079); conditions: BG1Luc4E2 cells, ERE-luciferase agonist, 22 h; activation: at 70.3 µM (top of the series); further: on the % scale 0 is the no-effect control and ±100 the full control effect; nearly all actives have a fitted effect of over 20% in size
Estrogen receptor (Homo sapiens), sequence (P03372 whole entry, looked up): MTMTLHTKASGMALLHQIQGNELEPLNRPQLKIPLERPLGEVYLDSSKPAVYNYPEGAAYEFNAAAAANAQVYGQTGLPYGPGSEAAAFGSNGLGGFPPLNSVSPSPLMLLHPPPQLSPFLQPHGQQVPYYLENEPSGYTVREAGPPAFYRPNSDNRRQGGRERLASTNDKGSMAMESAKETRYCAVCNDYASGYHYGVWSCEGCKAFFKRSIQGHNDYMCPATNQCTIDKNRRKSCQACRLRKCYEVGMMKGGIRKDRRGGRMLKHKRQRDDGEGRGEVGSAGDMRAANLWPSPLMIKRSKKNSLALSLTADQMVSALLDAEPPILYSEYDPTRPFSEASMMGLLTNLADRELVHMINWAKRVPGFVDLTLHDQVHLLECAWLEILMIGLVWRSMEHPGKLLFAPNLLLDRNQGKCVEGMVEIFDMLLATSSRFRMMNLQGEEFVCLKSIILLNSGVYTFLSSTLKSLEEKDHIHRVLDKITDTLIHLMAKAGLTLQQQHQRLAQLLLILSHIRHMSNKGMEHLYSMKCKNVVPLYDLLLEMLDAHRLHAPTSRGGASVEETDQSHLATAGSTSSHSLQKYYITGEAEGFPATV

[9] = molecular target: Aryl hydrocarbon receptor (Homo sapiens) (UniProt P35869); assay: qHTS assay to identify small molecule that activate the aryl hydrocarbon receptor (AhR) signaling pathway (AID 743085); further: nearly all actives have a fitted effect of over 15% in size; further: potency means the concentration at half of the fitted maximal effect
Aryl hydrocarbon receptor (Homo sapiens), sequence (P35869 whole entry, looked up): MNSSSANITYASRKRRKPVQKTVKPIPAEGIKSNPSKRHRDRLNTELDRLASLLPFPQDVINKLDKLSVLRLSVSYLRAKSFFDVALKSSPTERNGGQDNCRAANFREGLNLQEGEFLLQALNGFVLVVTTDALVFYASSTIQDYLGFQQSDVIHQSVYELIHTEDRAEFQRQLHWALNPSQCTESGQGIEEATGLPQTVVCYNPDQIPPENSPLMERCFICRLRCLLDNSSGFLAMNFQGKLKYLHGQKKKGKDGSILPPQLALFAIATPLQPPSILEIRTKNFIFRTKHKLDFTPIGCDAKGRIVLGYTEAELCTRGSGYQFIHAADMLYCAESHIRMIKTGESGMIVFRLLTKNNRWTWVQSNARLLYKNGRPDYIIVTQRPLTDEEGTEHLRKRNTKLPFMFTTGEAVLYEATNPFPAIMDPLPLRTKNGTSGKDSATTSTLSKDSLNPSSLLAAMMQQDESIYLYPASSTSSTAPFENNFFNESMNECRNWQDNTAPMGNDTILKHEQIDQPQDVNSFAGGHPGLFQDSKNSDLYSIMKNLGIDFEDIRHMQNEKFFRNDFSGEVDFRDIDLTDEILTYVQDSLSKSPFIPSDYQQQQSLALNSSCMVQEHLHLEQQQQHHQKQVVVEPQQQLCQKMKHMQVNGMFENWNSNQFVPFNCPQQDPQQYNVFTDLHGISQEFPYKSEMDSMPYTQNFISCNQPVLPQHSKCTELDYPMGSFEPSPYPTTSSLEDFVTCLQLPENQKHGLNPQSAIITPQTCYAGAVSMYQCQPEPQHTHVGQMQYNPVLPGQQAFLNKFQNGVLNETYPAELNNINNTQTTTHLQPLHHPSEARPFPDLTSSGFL
How it was run: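 HepG2 cells (HG2L7.5c1) stably carrying a firefly luciferase reporter driven by 20 dioxin responsive elements were exposed to compound for 24 h at 37C after a 5 h settling period; luminescence rise (ONE-Glo) indicated activation.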

[10] = qHTS assay to identify small molecule that activate the aryl hydrocarbon receptor (AhR) signaling pathway - cell viability counter screen (AID 743086);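 further: HepG2 liver cells carrying the AhR DRE luciferase reporter; on the % scale 0 is the no-effect control and ±100 the full control effect; nearly all actives have a fitted effect of over 45% in size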
How it was run: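 Cytotoxicity counter screen: CellTiter-Fluor signal (30 min, 37 C) in 4000 HepG2 cells/well carrying the DRE-luciferase reporter, following 24 h compound exposure at 37 C.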

[11] = molecular target: Peroxisome proliferator-activated receptor gamma (Homo sapiens) (UniProt P37231); assay: qHTS assay to identify small molecule agonists of the peroxisome proliferator-activated receptor gamma (PPARg) signaling pathway (AID 743094; active means well fitted activation curve with a large enough effect in the signal ratio in the repeat runs, not every such curve was filed as active; the % refers to the signal ratio; further: on the % scale 0 is the no-effect control and ±100 the full control effect)
Peroxisome proliferator-activated receptor gamma (Homo sapiens), sequence (P37231 whole entry, looked up): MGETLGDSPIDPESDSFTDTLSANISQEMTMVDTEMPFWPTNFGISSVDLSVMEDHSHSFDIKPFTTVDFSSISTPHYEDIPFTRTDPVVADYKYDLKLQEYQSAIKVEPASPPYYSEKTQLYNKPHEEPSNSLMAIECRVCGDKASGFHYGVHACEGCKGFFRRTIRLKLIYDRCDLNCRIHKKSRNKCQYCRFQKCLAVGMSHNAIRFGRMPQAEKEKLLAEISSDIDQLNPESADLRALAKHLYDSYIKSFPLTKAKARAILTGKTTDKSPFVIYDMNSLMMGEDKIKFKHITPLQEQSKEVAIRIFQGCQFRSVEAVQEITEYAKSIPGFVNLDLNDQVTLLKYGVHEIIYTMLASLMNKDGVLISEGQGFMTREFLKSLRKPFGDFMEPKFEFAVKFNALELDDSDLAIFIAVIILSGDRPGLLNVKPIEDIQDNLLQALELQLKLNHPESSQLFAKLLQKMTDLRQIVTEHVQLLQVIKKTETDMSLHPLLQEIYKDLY
How it was run: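 Cell-based bla reporter, HEK293H background, PPARg-driven UAS. Pre-incubation 5 h, 37C, 5% CO2. Compound 17 h, 37C. Substrate 1 h RT; fluorescence.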

[12] = molecular target: Estrogen receptor (Homo sapiens) (UniProt P03372); assay: qHTS assay to identify small molecule agonists of the estrogen receptor alpha (ER-alpha) signaling pathway (AID 743075; calls by dose curve;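 further: HEK293 GripTite cells with ER-alpha and UAS-driven beta-lactamase reporter; on the % scale 0 is the no-effect control and ±100 the full control effect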)
[13] = molecular target: Nuclear receptor subfamily 1 group I member 2 (Homo sapiens) (UniProt O75469); assay: CYP3A4 induction through human pregnane X receptor (PXR) by small molecules, qHTS assay (AID 1346984); further: on the % scale 0 is the no-effect control and ±100 the full control effect; nearly all actives have a fitted effect of over 40% in size
How it was run: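 Human PXR activation is tracked via CYP3A4 promoter-luciferase in DPX-2 (HepG2) cells. Compounds treat cells for 24hr at 37C, and luminescence is read after One-Glo.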

[14] = tested on: thyroid hormone receptor (rat, GH3 cells); assay: qHTS assay to identify small molecule agonists of the thyroid receptor (TR) signaling pathway (AID 743066; calls by dose curve; further: on the % scale 0 is the no-effect control and ±100 the full control effect)
[15] = qHTS assay to identify small molecule antagonists of the estrogen receptor alpha (ER-alpha) signaling pathway using the BG1 cell line (AID 743080; calls by dose curve;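 further: BG1 cells stimulated with 17beta-estradiol alongside compound; on the % scale 0 is the no-effect control and ±100 the full control effect; nearly all actives have a fitted effect of over 25% in size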)
How it was run: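 Luminescence from a 4×ERE-luciferase reporter in BG1-Luc-4E2 cells served as read-out. Cells, pre-cultured 5 days in stripped-serum phenol-red-free medium, were exposed to compound with 17beta-estradiol co-stimulation for 21.5 h at 37 C.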

[16] = molecular target: Estrogen receptor (Homo sapiens) (UniProt P03372); assay: qHTS assay to identify small molecule antagonists of the estrogen receptor alpha (ER-alpha) signaling pathway (AID 743069; active means well fitted curve in the direction sought with a large enough effect in the signal ratio in the repeat runs, not every such curve was filed as active; the % refers to the signal ratio; further: on the % scale 0 is the no-effect control and ±100 the full control effect)
How it was run: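 Antagonist mode: compounds in DMSO were co-added with 17beta-estradiol to ER-alpha-bla HEK293 cells (2% charcoal-stripped serum) and left 18 h at 37C. Reporter inhibition was measured as FRET fluorescence after 2 h LiveBLAzer substrate at room temperature.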

Cc1cc(/C=C/c2ccc3cc(N(C)C)ccc3[n+]2C)c(C)n1-c1ccccc1
inactive: max activation [5] -14% | Potency [6]
active: Potency [1] 6.39 µM | Potency [2] 4.03 µM | Potency [3] 11.4 µM | Potency (Aromatase (Homo sapiens)) 7.17 µM | Potency [4] 8.04 µM

CCC(=O)OCC(=O)[C@@]1(OC(=O)CC)[C@H](C)C[C@H]2[C@@H]3CCC4=CC(=O)C=C[C@]4(C)[C@@]3(F)[C@@H](O)C[C@@]21C
inactive: Potency [1] | Potency [7] | Potency [8] | Potency [3] | Potency (Aromatase (Homo sapiens)) | Potency [4] | Potency [9] | Potency [10] | Potency [11]

O=C1CSC2(CCN(CCCN3c4ccccc4Sc4ccc(Cl)cc43)CC2)N1
active: Potency [1] 10.6 µM | Potency [2] 10.6 µM | Potency [9] 13.3 µM
inactive: Potency [12] | Potency [13]

CC(C)(C)C1(O)CCN2CC3c4ccccc4CCc4cccc(c43)C2C1 (stereo not given)
active: Potency [1] 26.6 µM | Potency [2] 23.7 µM | Potency (Aromatase (Homo sapiens)) 29.8 µM | Potency [6] 14.1 µM
inactive: Potency [14] | Potency [7] | Potency [12] | Potency [3] | Potency [9] | Potency [11]

CCCCCCCCCCCCCCCC(=O)O[C@@H]1CC(C)=C(/C=C/C(C)=C/C=C/C(C)=C/C=C/C=C(C)/C=C/C=C(C)/C=C/C2=C(C)C[C@@H](OC(=O)CCCCCCCCCCCCCCC)CC2(C)C)C(C)(C)C1
inactive: Potency [14] | Potency [7] | Potency [12] | Potency [8] | Potency [15] | Potency [3] | Potency (Aromatase (Homo sapiens)) | Potency [4] | Potency [9] | Potency [10] | Potency [11]

CC(CN1c2ccccc2Sc2ccc(S(=O)(=O)N(C)C)cc21)N(C)C (stereo not given)
active: Potency [2] 13.3 µM
inactive: Potency [16] | Potency [7] | Potency [12] | Potency [8] | Potency [3] | Potency [4] | Potency [11]

N=C(N)c1ccc(OCCCOc2ccc(C(=N)N)cc2Br)c(Br)c1
inactive: Potency [14]

N#Cc1ccc2c(c1)N(CCCN1CCC(O)CC1)c1ccccc1S2
inactive: Potency [16] | Potency [7] | Potency [12] | Potency [8] | Potency [15] | Potency [3] | Potency (Aromatase (Homo sapiens)) | Potency [4] | Potency [9] | Potency [11] | max activation [5] -1.43%
active: Potency [1] 9.44 µM | Potency [2] 21.1 µM

CC(CN(C)C)CN1c2ccccc2Sc2ccc(C(F)(F)F)cc21 (stereo not given)
active: Potency [1] 8.41 µM | Potency [2] 13.3 µM | Potency [6] 25.1 µM
inactive: Potency [7] | Potency [3] | Potency [4] | max activation [5] 2.66%

CC(CC(c1ccccc1)c1ccccc1)NC(C)(C)C (stereo not given)
active: Potency [2] 21.1 µM
inactive: Potency [14] | Potency [12] | Potency [8] | Potency [15] | Potency (Aromatase (Homo sapiens)) | Potency [4] | Potency [9] | Potency [10] | Potency [11]

CCOC(=O)Nc1ccc2c(c1)N(C(=O)CN(C)C)c1ccccc1CC2
inactive: Potency [14] | Potency [7]
active: Potency [1] 48.6 µM | Potency [2] 48.6 µM

O=C(CCCN1CCC(C(=O)c2ccc(F)cc2)CC1)c1ccc(F)cc1
active: Potency [6] 15.8 µM
inactive: Potency [14] | Potency [16] | Potency [7] | Potency [12] | Potency [8] | Potency [15] | Potency [3] | Potency (Aromatase (Homo sapiens)) | Potency [4] | Potency [9] | Potency [10] | Potency [11] | max activation [5] 4%

CNC(C)CCC=C(C)C (stereo not given)
inactive: Potency [14] | Potency [3] | Potency (Aromatase (Homo sapiens)) | Potency [4] | Potency [10] | Potency [11] | Potency [13] | Potency [6]

CN1CCN(CCC=C2c3ccccc3Sc3ccc(S(=O)(=O)N(C)C)cc32)CC1
active: Potency [1] 13.3 µM | Potency [2] 8.41 µM | Potency [4] 29.8 µM
inactive: Potency [16] | Potency [12] | Potency [8] | Potency [15] | Potency [9]

From PubChem BioAssay (Tox21)
